KB-3-1 tox – qHTS assay for MDR1-selective chemotherapeutics: Primary screen using the parental adenocarcinoma cell KB-3-1; KB-3-1 viability, CellTiter-Glo ATP luminescence, 72 h; Potency, µM (doses to about 46.1 µM), hits mostly cytotoxic; 1.4% of 400,000 active; AID 1347075, 2019; further: on the % scale 0 is the no-effect control and ±100 the full control effect; nearly all actives have a fitted effect of over 60% in size
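Cytotoxicity measured as CellTiter-Glo luminescence after 72 h at 37 C. Compound titrations were pinned onto drug-naive KB-3-1 parental adenocarcinoma cells grown in DMEM with 10% FBS, and normalized data fitted to concentration-response curves.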
SW480 rereplic – A quantitative high throughput screen for small molecules that induce DNA re-replication in SW480 colon adenocarcinoma cells | Potency, µM (highest dose often 46.1 µM), inactives show at the top dose re-replication activation, most hits filed as activators | AID 624297, 2012 | 1.8% of 340,000 active | SW480 DNA re-replication, Hoechst DNA content imaging, 48 h; further: % of control where 0% means no effect; nearly all actives have a fitted effect of over 55% in size
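Readout is total intensity of Hoechst-stained nuclei, excited at 405 nm and collected at 500-530 nm. Compound treatment lasted 48 hr at 37 C in 5% CO2 before staining.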
MCF10A rereplic – A quantitative high throughput screen for small molecules that induce DNA re-replication in MCF 10a normal breast cells | MCF 10A DNA re-replication, Hoechst nuclear intensity, 48 h | Potency, µM (highest dose often 46.1 µM), without a hit: at the top dose activity, positive = re-replication, hits mostly activators | 2.9% of 350,000 active | AID 624296, 2012; further: % of control where 0% means no effect; nearly all actives have a fitted effect of over 50% in size
HT1080-NT tox – qHTS for induction of synthetic lethality in tumor cells producing 2HG: qHTS for the HT-1080-NT fibrosarcoma cell line | 1.6% of 360,000 active | Potency, µM (series often up to 46.1 µM), for inactives: at the highest dose activity, negative = less viability, hits mostly cytotoxic | HT-1080-NT fibrosarcoma viability, CellTiter-Glo ATP luminescence, 48 h;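 further: NT is the 2HG producing partner of a matched IDH1 knockdown line; 0% = DMSO-treated cells and -100% = media-only wells without cells; nearly all actives have a fitted effect of over 55% in size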
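HT-1080-NT fibrosarcoma cells (2HG-overproducing), 750 cells/well in RPMI with 5% FBS, dosed after 2 h and incubated 48 h at 37C. CellTiter-Glo luminescence normalized to DMSO and no-cell wells; concentration-response curves fitted and classed.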
KB-V1 MDR tox – qHTS assay for MDR1-selective chemotherapeutics: Primary screen using the drug-selected MDR subline cells KB-V1. KB-V1 MDR cells viability, CellTiter-Glo, 72 h. AID 1347076, 2019. Potency, µM (doses to about 46.1 µM), most hits filed as cytotoxic. 3.4% of 400,000 active; further: on the % scale 0 is the no-effect control and ±100 the full control effect; nearly all actives have a fitted effect of over 60% in size
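qHTS viability screen in drug-selected KB-V1 MDR cells: 72 h compound treatment at 37 degrees C, ATP luminescence end point.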
HT1080 IDH1KD tx – qHTS for induction of synthetic lethality in tumor cells producing 2HG: qHTS for the HT-1080-IDH1KD cell line; HT-1080 IDH1 knockdown viability, ATP luminescence, 48 h; Potency, µM (highest dose often 46.1 µM), without a hit: at the top dose activity, negative = toxicity, usual class: cytotoxic; 2% of 360,000 active; AID 686971, 2013;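 further: 0% = DMSO wells and -100% = cell-free medium wells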
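IDH1KD HT-1080 cells, 750/well, RPMI + 5% FBS; compound pinned after 2 h settling; 48 h, 37 °C; CellTiter-Glo luminescence; % activity normalised to DMSO and no-cell wells; curves fitted, classed by r2 and efficacy.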
* marks the source's active call; other numbers are inactive results; i = inactive; ? = inconclusive; / = no result given; ! = not confirmed by another sample; [ ] = another dose, or the depositor's remark. A selection: hits, their analogues and other compounds. The true share with any hit is near 7.9%. The call rests on the fitted dose curve; in most records, active means well fitted curve in the direction sought with a large enough effect; inconclusive means small, poorly fitted or top-dose-only effect, or another doubt; inactive means no such curve, though single readings can be large; an effect the other way counts as inactive or inconclusive. Potency means the concentration at half of the fitted maximal effect.

SMILES	KB-3-1 tox	SW480 rereplic	MCF10A rereplic	HT1080-NT tox	KB-V1 MDR tox	HT1080 IDH1KD tx
CCCCNc1cc(C)nc(NCc2ccccc2)n1	6.5µM*	-2%[9.22 µM]	25%	26µM*	5.8µM*	23µM*
Cc1ccccc1Cn1nc(C)c(NC(=O)c2noc3c2CCCC3)c1C	?	-1%	3%	?	5.2µM*	?
CCN(CC(=O)Nc1ccccc1OC)C(=O)C1CCCC1	i	2%	0%	10%	13µM*	2%
COc1ccc(-c2cc(C(F)(F)F)nc(SCC(=O)Nc3ccc(C(C)=O)cc3)n2)cc1	i	/	/	/	?	/
O=C(c1ccccc1)N(Cc1cccnc1)C1(C(=O)Nc2ccccc2)CCCCC1	?	?	16%	3%	10µM*	-7%
O=c1[nH]c(CN2CCN(S(=O)(=O)/C=C/c3ccccc3)CC2)nc2ccccc12	i	2%	28%	-11%	i	-5%
Cc1c(C(=O)Nc2ccc3c(c2)OCCO3)sc2nc(-c3ccccc3)cn12	?	-1%	-1%	?	12µM*	?
N#Cc1ccccc1NC(=O)CNc1ccccc1N1CCCCC1	i	0%	?	?	21µM*	?
Cc1[nH]n(-c2ccccc2)c(=O)c1C(=O)c1ccc(Cl)cc1	?	3%	21%	?	10µM*	-29%
O=C(COC(=O)c1cc(=O)[nH]c2ccccc12)NC(=O)c1ccccc1	i	26µM*	-1%	7%	i	-20%
Cc1ccc(C)c(Cn2c(C(C)NC(=O)c3ccc(F)cc3)nc3ccccc32)c1 (centres undefined)	i	/	/	/	i	/
O=C(C=Cc1ccccc1)Nc1ccccc1	?	-1%	2%	-11%	i	-7%
CCOc1ccc(C(=O)CCN2CCCCC2)cc1	i	24%	?	?	i	-22%
Cc1ccc(C)c(Cn2c(=O)n(CCCCC(=O)NCc3ccc4c(c3)OCO4)c(=O)c3ccccc32)c1	i	/	/	/	i	/
Cc1ccc(-c2[nH]ncc2CNC(C)c2ccccc2)cc1 (centres undefined)	i	/	/	/	i	/
CSc1nc2c(c(=O)n1Cc1ccccc1)SC(C)C2 (centres undefined)	i	?	7%	-2%	?	-17%
CCC(C)Nc1c2c(nc3c(-c4ccccc4)c(C)nn13)CCC2 (centres undefined)	i	2%	?	-19%	9.2µM*	?
N=c1c(-c2nc3ccccc3[nH]2)cc(C(=O)c2ccco2)nn1-c1ccccc1	i	7.3µM*	2%	-2%	i	0%
COc1ccc(-c2nc(NC(=O)c3ccc(OCC(=O)Nc4ccc(F)cc4)c(OC)c3)sc2C)cc1	i	21%	21µM*	18µM*	i	16µM*
Cc1ccc(Cl)cc1-n1c(SCC(=O)NCCC2=CCCCC2)nc2n[nH]c(C)c2c1=N	i	15%	?	?	i	?
CCOC(=O)c1ccc(N2C(=O)c3[nH]nc(-c4ccccc4)c3C2c2ccc(CC)cc2)cc1 (centres undefined)	?	/	/	/	23µM*	/
O=C(CC1Nc2ccccc2NC1=O)Nc1cc(Cl)cc(Cl)c1 (centres undefined)	i	1.8µM*	?	-11%	i	-30%
CN1CCc2c(OCC(=O)NC3CCCCC3)cccc2C1=O	i	-16%	-2%	8%	i	8%
CC1=C/C(=N\OS(=O)(=O)c2ccccc2)C(C)=CC1=O	13µM*	4.1µM*	4µM*	4.6µM*	5.8µM*	9.2µM*
Cc1ccc(C(=O)Nc2nc3c(s2)CCCC3)o1	?	-5%	3%	-23%	12µM*	-20%
SMILES	KB-3-1 tox	SW480 rereplic	MCF10A rereplic	HT1080-NT tox	KB-V1 MDR tox	HT1080 IDH1KD tx
CN(CCC#N)C(=O)COC(=O)c1c2c(nc3ccccc13)/C(=C\c1ccco1)CC2	i	4.1µM*	?	-21%	i	-24%
CC[N+](CC)(CC)CCOc1ccc(/C=C/c2ccccc2)cc1	?	-32%	0%	?	i	16µM*
COc1ccc(N2CC(NC(=O)Cc3cccs3)CC2=O)cc1OC (centres undefined)	i	/	/	/	?	/
COc1ccc2c(c1)c(C(=O)CN(C)C)c(C)n2C	?	/	/	/	i	/
COc1cccc(CC2(CO)CCCN(Cc3cc4ccccc4[nH]3)C2)c1 (centres undefined)	i	?	?	?	i	23µM*
CCOC(=O)C1CCN(S(=O)(=O)c2ccc(-n3cnnn3)c(C)c2)CC1	i	?	12µM*	-1%	i	-2%[9.24 µM]
CCOC(=O)Cn1nnnc1CN(Cc1ccc(OC)cc1)Cc1cc2cc(C)ccc2[nH]c1=O	i	2%	23µM*	9%	i	2%
CCN1/C(=C\C(C)=O)Sc2ccc(OC)cc21	i	-15%	27%	0%	i	-2%
Cc1ccc(OCC(=O)N2CCN(c3nnc(-c4ccccc4)c4ccccc34)CC2)cc1	?	?	?	?	4.1µM*	?
CC(CCC(C)C(C)(C)C)[C@@H]1CC[C@H]2C3C[C@H](OS(O)(=S)=S)[C@H]4C[C@H](OS(O)(=S)=S)[C@@H](OS(O)(=S)=S)C[C@]4(C)[C@H]3CC[C@]12C (some centres undefined) (tested in a mixture with another compound)	i	-59%	?	9.2µM*	i	?
N=c1nc(-c2ccccc2)n(-c2ccccc2)s1	i	/	/	/	?	/
O=C(CSc1nc2ccccc2n1-c1ccccc1)Nc1ncc(Cl)cc1Cl	5.2µM*	7%	?	-3%	?	-22%
O=C(NCc1ccccc1)c1ccc(CS(=O)(=O)Cc2ccccc2F)o1	i	-21%	-3%	16%	16µM*	12%
Cc1cc(-n2c(C)cc(C(=O)COc3cccnc3[N+](=O)[O-])c2C)no1	?	8.2µM*	7.3µM*	0%	16µM*	-8%
O=C(O)Cn1nc(N2CCN(c3ccccc3)CC2)ccc1=O	i	/	/	/	i	/
CCc1ccccc1NS(=O)(=O)c1ccc2[nH]cc(C(=O)NC3CCCC3)c(=O)c2c1	15µM*!	-245%	?	?	?	18µM*
Cc1cccc(-n2c(SCC(=O)Nc3ncc(Cl)cc3Cl)nc3ccccc32)c1	2.9µM*	?	15%	?	?	?

Screens from PubChem.
